# Data reported in PubChem BioAssay AID1117291 (Broad Institute, 2014).
# Entries with a potency or affinity are not part of this list. Results filed as inconclusive are left out. Values without a mark were called inactive. Activity calls are given as the source filed them.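 How the source made its calls: active means compound whose fitted half-maximal potency lies at or below double its highest tested dose in every test; inconclusive means tests disagree, or a flat partial loss, or a poor fit; inactive means every test inactive.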
# Test: hepatoma cell viability loss – CellTiter-Glo luminescence, dry powder, set 20, cytotoxicity control, dose response (AID 1117291)
# Conditions: HepG2 viability, CellTiter-Glo ATP luminescence, 72 h; series mostly up to 26 µM; activity change, negative = cytotoxicity: at the top concentration
Structure (SMILES),outcome,"activity change, negative = cytotoxicity [%]"
COc1ccc(C(=O)O)cc1S(=O)(=O)Nc1cc(C(F)(F)F)ccc1N1CCCCC1,inactive,
CC(=O)N1CCN(C(=O)C2(NC(=O)NC(C)(C)C)CCCCC2)CC1,,-12.5
CC(=O)N1CCN(C(=O)[C@@H]2CCN2C(=O)Nc2ccc(C)cc2)CC1,,-9.8
O=C(Nc1cc(C(F)(F)F)ccc1N1CCCCC1)c1ccc(S(=O)(=O)O)cc1,,2.79
COc1ccc(C(=O)Nc2cc(F)ccc2N2CCCCC2)cc1S(=O)(=O)O,,-9.22
CC(=O)N1CCN(C(=O)C2(NC(=O)Nc3cccc(C(F)(F)F)c3)CCCCC2)CC1,,-9.88
O=S(=O)(Nc1cc(C(F)(F)F)ccc1N1CCCCC1)c1ccc(Cl)cc1,,-23.2
O=[N+]([O-])c1ccc(S(=O)(=O)Nc2cc(C(F)(F)F)ccc2N2CCCCC2)c([N+](=O)[O-])c1,,-4.65
COc1ccc(C(=O)Nc2ccccc2N2CCCCC2)cc1S(=O)(=O)O,,-17.1
CC(=O)N1CCN(C(=O)C2(NC(=O)Nc3ccc(C(C)C)cc3)CCCCC2)CC1,,-21.6
Cc1ccccc1S(=O)(=O)Nc1cc(C(F)(F)F)ccc1N1CCCCC1,,-22.7
CC(=O)N1CCN(C(=O)C2(NC(=O)Nc3cccc(F)c3)CCCCC2)CC1,,1.14
COc1ccc(C(=O)Nc2cc(C(F)(F)F)ccc2N2CCCCC2)cc1S(=O)(=O)O,,-13.2
O=S(=O)(Nc1cc(C(F)(F)F)ccc1N1CCCCC1)c1ccc(-c2ccccc2)cc1,,-11.2
CC(=O)N1CCN(C(=O)C(C)(C)NC(=O)Nc2ccc(C)cc2)CC1,,-8.86
CC(=O)N1CCN(C(=O)C2(NC(=O)Nc3ccc(C(F)(F)F)cc3)CCCC2)CC1,,-26.9
O=S(=O)(Nc1cc(C(F)(F)F)ccc1N1CCCCC1)c1ccccc1,,-7
CC(=O)N1CCN(C(=O)C2(NC(=O)Nc3ccccc3)CCCC2)CC1,,5
NC(=NCCc1c[nH]c2ccccc12)NS(=O)(=O)c1cc(F)ccc1F,,-6.37
CC(=O)N1CCN(C(=O)C2(NC(=O)Nc3ccc(C)cc3)CC2)CC1,,-23.3
CC(=O)N1CCN(C(=O)C2(NC(=O)Nc3ccc(C(F)(F)F)cc3)CCCCC2)CC1,,1.91
COc1ccc(C(=O)O)cc1S(=O)(=O)Nc1cc(C(F)(F)F)ccc1N1CCOCC1,,-30.4
